According to PubChem BioAssay AID1159580 (chemical genetic matrix, 2015):
“And” between values parts separate entries of the source, which are not always exact repeats. Equal entries are not always repeated. In all, about 5,500 compounds went through this assay and about 2,000 (36%) were called active. Roughly 18% stayed inconclusive and do not appear here. Rule as the data show it: active = normalized growth mostly below about 0.91 (no sharp cut-off); inconclusive = no clear call, values can overlap the other calls; inactive = mostly above about 0.92. The list shows a part of the results.

Assay: chemical genetic growth profiling, strain panel (AID 1159580);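 also: tested at 20 µM; growth read once vehicle control cultures reached saturation at 30 °C; 1 = growth at the plate median or of vehicle wells; lower values mean less growth of the strain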
Conditions: S. cerevisiae deletion strains, growth OD

Measured: normalized growth

OC[C@H]1O[C@@H](O[C@@H]2[C@@H](CO)O[C@](O)(CO)[C@H]2O)[C@H](O)[C@@H](O)[C@H]1O
inactive: locus YAL021C, strain ccr4, stronger effect = lower value 1.02 | locus YAL026C, strain drs2, stronger effect = lower value 1.01 | locus YAL030W, strain snc1, stronger effect = lower value 1 | locus YBL061C, strain skt5, stronger effect = lower value 1.02 | locus YBR009C, strain hhf1, stronger effect = lower value 1.01 | locus YBR021W, strain FUR4, stronger effect = lower value 0.983 | locus YBR023C, strain chs3, stronger effect = lower value 0.995 | locus YBR171W, strain sec66, stronger effect = lower value 1.02 | locus YBR229C, strain ROT2, stronger effect = lower value 0.986 | locus YBR231C, strain swc5, stronger effect = lower value 1.01 | locus YBR279W, strain paf1, stronger effect = lower value 1.02 | locus YCL011C, strain gbp2, stronger effect = lower value 1.01 | locus YCL016C, strain dcc1, stronger effect = lower value 0.985 | locus YCL029C, strain bik1, stronger effect = lower value 0.988 | locus YCL069W, strain vba3, stronger effect = lower value 1.01 | locus YCR088W, strain abp1, stronger effect = lower value 1 | locus YDL005C, strain med2, stronger effect = lower value 1.03 | locus YDL035C, strain GPR1, stronger effect = lower value 1.01 | locus YDL040C, strain nat1, stronger effect = lower value 1.01 | locus YDL074C, strain BRE1, stronger effect = lower value 1 | locus YDL101C, strain DUN1, stronger effect = lower value 0.988 | locus YDL185W, strain tfp1, stronger effect = lower value 0.992 | locus YDL192W, strain arf1, stronger effect = lower value 0.993 | locus YDR001C, strain nth1, stronger effect = lower value 1.01 | locus YDR069C, strain doa4, stronger effect = lower value 1.02 | locus YDR101C, strain arx1, stronger effect = lower value 1.01 | locus YDR137W, strain rgp1, stronger effect = lower value 1.01 | locus YDR150W, strain NUM1, stronger effect = lower value 0.995 | locus YDR159W, strain sac3, stronger effect = lower value 1.01 | locus YDR162C, strain NBP2, stronger effect = lower value 1.01 | locus YDR195W, strain ref2 1.03 | locus YDR297W, strain sur2, stronger effect = lower value 1.01 | locus YDR318W, strain mcm21, stronger effect = lower value 0.981 | locus YDR334W, strain swr1, stronger effect = lower value 1.01 | locus YDR335W, strain msn5, stronger effect = lower value 1.02 | locus YDR388W, stronger effect = lower value 0.987 | locus YDR392W, strain spt3, stronger effect = lower value 0.949 | locus YDR502C, strain sam2, stronger effect = lower value 0.986 | locus YEL003W, strain gim4, stronger effect = lower value 1.01 | locus YEL037C, strain rad23, stronger effect = lower value 1 | locus YEL061C, strain CIN8 (second series), stronger effect = lower value 1.02 | locus YEL061C, strain CIN8, stronger effect = lower value 0.995 | locus YER015W, strain faa2, stronger effect = lower value 1 | locus YER016W, strain bim1, stronger effect = lower value 1.02 | locus YER110C, stronger effect = lower value 0.979 | locus YER111C, strain swi4, stronger effect = lower value 1 | locus YER155C, strain BEM2 (second series), stronger effect = lower value 1.03 | locus YER155C, strain BEM2, stronger effect = lower value 0.987 | locus YER167W, strain BCK2, stronger effect = lower value 0.995 | locus YFR010W, strain ubp6, stronger effect = lower value 1.02 | locus YGL078C, strain dbp3, stronger effect = lower value 0.963 | locus YGL086W, strain mad1, stronger effect = lower value 1 | locus YGL167C, strain pmr1, stronger effect = lower value 1.02 | locus YGL173C, strain kem1, stronger effect = lower value 1.01 | locus YGL227W, strain vid30, stronger effect = lower value 1.01 | locus YGL240W, strain doc1, stronger effect = lower value 1.03 | locus YGL248W, strain PDE1, stronger effect = lower value 0.983 | locus YGL253W, strain hxk2, stronger effect = lower value 0.99 | locus YGR135W, strain pre9, stronger effect = lower value 0.941 | locus YGR252W, strain gcn5, stronger effect = lower value 0.944 | locus YHR013C, strain ard1, stronger effect = lower value 1.03 | locus YHR027C, strain rpn1, stronger effect = lower value 1.01 | locus YHR030C, strain SLT2, stronger effect = lower value 0.993 and 0.984 | locus YHR079C, strain IRE1 (second series), stronger effect = lower value 0.983 | locus YHR079C, strain IRE1, stronger effect = lower value 0.989 | locus YHR094C, strain hxt1, stronger effect = lower value 0.979 | locus YHR129C, strain ARP1, stronger effect = lower value 0.992 | locus YHR142W, strain chs7, stronger effect = lower value 1 | locus YHR200W, strain rpn10, stronger effect = lower value 0.978 | locus YIL066C, strain RNR3, stronger effect = lower value 0.994 | locus YIL073C, strain SPO22, stronger effect = lower value 0.973 | locus YIL125W, strain kgd1, stronger effect = lower value 0.978 | locus YIR030C, strain dcg1, stronger effect = lower value 0.987 | locus YJL092W, strain hpr5, stronger effect = lower value 1.01 | locus YJL095W, strain BCK1 (second series), stronger effect = lower value 1.01 | locus YJL095W, strain BCK1, stronger effect = lower value 0.977 and 0.994 | locus YJL115W, strain asf1, stronger effect = lower value 1.01 | locus YJL129C, strain trk1, stronger effect = lower value 1.01 | locus YJL134W, strain LCB3, stronger effect = lower value 0.995 | locus YJL154C, strain vps35, stronger effect = lower value 1.02 | locus YJL164C, strain tpk1, stronger effect = lower value 0.984 | locus YJL166W, strain qcr8, stronger effect = lower value 1.01 | locus YJL168C, strain set2, stronger effect = lower value 0.976 | locus YJL187C, strain SWE1 (second series), stronger effect = lower value 0.993 | locus YJR043C, strain POL32, stronger effect = lower value 1.02 | locus YJR066W, strain TOR1, stronger effect = lower value 0.942
